Rows were chosen to be rich in hits. Some 11% of all compounds tested hit in one or more screens of this group.
HPGD inh = blocks human HPGD enzyme activity; purified HPGD, NADH fluorescence kinetic, PGE2 substrate; Potency, µM, most hits filed as inhibitors; 150,000 compounds, 4.3% hits; AID 894; active = well fitted inhibition curve with a large enough effect, not every such curve was filed as active; inconclusive = small, poorly fitted or top-dose-only effect, or another doubt; inactive = no such curve, though single readings can be large or run the other way
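NADH formation kinetics: reaction with 30 uM PGE2 and 1 mM NAD+ (final), 20 nM enzyme, Tris-HCl pH 8 with Tween 20, after 15 min compound preincubation at room temperature. Fluorescence change, last versus first of five reads.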
ALDH1A1 block = blocks purified human ALDH1A1 activity; P00352; 220,000 compounds, 7.3% hits; AID 1030; Purified ALDH1A1, NADH fluorescence, propionaldehyde substrate; Potency, µM (doses to about 75.3 µM), actives largely listed as inhibitors; active = well fitted inhibition curve with a large enough effect, not every such curve was filed as active; inconclusive = small, poorly fitted or top-dose-only effect, or another doubt; inactive = no such curve, though single readings can be large or run the other way
NPSR antag = neuropeptide S receptor (human) antagonism, cAMP. CHO-NPSR cells, cAMP TR-FRET, antagonist mode. Potency, µM (top dose mostly 38.3 µM), usual class: inhibitors. 220,000 compounds, 1% hits. AID 1461; note: nearly all actives have a fitted effect of over 50% in size
Target sequence (Q6W5P4 whole entry, looked up): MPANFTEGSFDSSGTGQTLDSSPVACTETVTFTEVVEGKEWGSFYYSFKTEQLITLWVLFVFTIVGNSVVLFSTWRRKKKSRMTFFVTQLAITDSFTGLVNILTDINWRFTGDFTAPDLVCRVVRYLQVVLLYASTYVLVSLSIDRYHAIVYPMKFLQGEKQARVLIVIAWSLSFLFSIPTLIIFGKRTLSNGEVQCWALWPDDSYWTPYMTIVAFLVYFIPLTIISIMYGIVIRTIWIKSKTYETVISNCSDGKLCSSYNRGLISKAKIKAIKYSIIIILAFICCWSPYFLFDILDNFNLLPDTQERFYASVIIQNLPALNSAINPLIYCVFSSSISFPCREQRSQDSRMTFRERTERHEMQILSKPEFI
PNC assembly inh = inhibitors of perinucleolar compartment assembly | AID 2417 | 140,000 compounds, 3.1% hits | PC3M PTB-GFP, PNC prevalence imaging, 16 h; hits give low values | activity change (PNC), negative = inhibition, % at 10 µM;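 active = readout at or below -70, meaning at least 70% loss of cells showing the perinucleolar compartment, a nuclear body marking cancer cells; inconclusive = readout between -30 and a set limit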
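Compounds are pinned in duplicate onto adhered PC3M cells stably expressing GFP-tagged PTB and incubated 16 h at 37 C. Cells are then fixed, nuclei stained with Hoechst, and PNC-positive cells counted.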
IMPase Li inh = IMPase inhibition in cells with lithium potentiation | 210,000 compounds, 0.35% hits | Potency, µM (highest dose often 59.4 µM), most hits filed as inhibitors | AID 1457 | CHO-M1 cells, IP1 TR-FRET (IP-One), carbachol + lithium;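 note: IP1 builds up when IMPase is blocked and the TR-FRET signal falls; nearly all actives have a fitted effect of over 50% in size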
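IP1 accumulation measured by competitive TR-FRET in lysed CHO-M1 cells after 30 min compound exposure at 37C, with a small lithium addition to potentiate weak responses. Hill-equation AC50 from ratio and donor-channel data.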
IMPase inh = cell-permeable inhibitors of inositol monophosphatase (IMPase). CHO-M1 cells, IP1 accumulation, HTRF TR-FRET ratio. inhibition (IP1 accumulation), % at 46.1 µM. P97697. 120,000 tested, under 10 active; active = well fitted curve in the direction sought with a large enough effect in the signal ratio, not every such curve was filed as active; inconclusive = small, poorly fitted or top-dose-only effect, or a change in a side signal; inactive = no such curve, though single readings can be large or run the other way; the % refers to the signal ratio;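 note: cells stimulated with carbachol in lithium chloride buffer; higher means more IMPase inhibition seen as more IP1 and lower FRET ratio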
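Measured: the HTRF emission ratio (665/620 nm) plus the 620 nm donor channel, each fitted to the Hill equation to give AC50. Cells were CHO-M1 given compounds up to 46 uM and a 30 min carbachol stimulation at 37C.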
Numbers stand for hits; - = inactive; ? = inconclusive; . = no result given; [ ] = another dose, or the depositor's remark. Unless noted, calls come from the whole dose curve; as a rule, active = well fitted curve in the direction sought with a large enough effect; inconclusive = small, poorly fitted or top-dose-only effect, or another doubt; inactive = no such curve, though single readings can be large; an effect the other way counts as inactive or inconclusive.

SMILES	HPGD inh	ALDH1A1 block	NPSR antag	PNC assembly inh	IMPase Li inh	IMPase inh
CCOC(=O)COc1ccc2nsnc2c1	-	-	-	-	-	-
C=CCn1c2ccccc2n2nc(C)c(=O)nc12	?	?	-	-100.0	-	-
Cc1ccc2c(c1)C1C=CCC1C(C(=O)O)N2 (stereo not drawn)	20µM	?	-	-	-	.
COc1cccc(C(=O)/C=C/c2ccc(OCC#N)c(OC)c2)c1	-	8.9µM	-	-	-	.
O=C(COc1cccc2cccnc12)NNC(=S)Nc1ccccc1	.	?	-	.	-	.
O=C(Cn1cnc2c(nnn2Cc2ccccc2)c1=O)NCc1ccco1	14.1µM	-	-	?	-	-
CCc1cccc(CC)c1NC(=O)COC(=O)/C(C#N)=C/c1ccc(OC)cc1	-	-	-	-	-	.
O=C(Cn1c(=O)n(Cc2ccccc2)c(=O)c2ccccc21)NCc1ccco1	-	-	-	?	-	-
COc1ccc(C(=O)/C=C/c2ccc(OC3CSC3)cc2)cc1OC	14µM	?	-	-	-	.
Cc1ccc(NC(=O)C2OCCc3ccccc32)cc1 (stereo not drawn)	.	-	-	.	-	.
O=C(N/N=C/c1sc(N2CCOCC2)nc1-c1ccccc1)c1ccccc1O	-	?	-	-	-	.
N#Cc1cc(-c2ccccc2)nn1-c1ccccc1	12.6µM	22.4µM	-	-	-	-
N#CC(C#N)=C1C=CC=CN1/C(=C\c1ccco1)C(=O)c1ccccc1	22µM	-	?	-	-	-
COc1cc(C(=O)N2CCN=C2c2ccccc2)cc(OC)c1OC	-	-	-	-100	-	-
CCNC(=S)NNC(=O)c1csc2c1CCC(C)C2 (stereo not drawn)	-	-	-	-	-	-
COc1ccc(NCC(=O)Nc2ccc(Cl)cc2C)c(OC)c1	7.94µM	4.47µM	-	?	-	-[1.84 µM]
O=C1S/C(=C/c2ccc(N3CCOCC3)o2)C(=O)N1Cc1ccc(F)cc1	-	2.2µM	-	-	-	-
CC(NC(=O)C(NC(=O)C(Cc1c[nH]c2ccccc12)NC(=O)OC(C)(C)C)C(C)C)C(N)=O (stereo not drawn)	.	-	-	.	-	.
ClCc1csc(N/N=C/c2cccs2)n1	.	.	-	.	.	.
O=C(O)/C=C\C(=O)Nc1ccccc1C#Cc1ccccc1	-	-	-	-	-	-
Cc1ccc(S(=O)(=O)N(CC(=O)N2CCC(C(N)=O)CC2)c2cccc(C(F)(F)F)c2)cc1	-	12.6µM	-	-	-	-
CC1(C)Cc2c(c(-c3ccccc3)nc(N3CCOCC3)c2C(N)=O)CO1	-	-	-	-	-	-
COCCN=c1scc(-c2cccs2)n1/N=C/c1ccc(O)c(O)c1O	.	1.1µM	-	?	.	-
COC(=O)c1nn(-c2ccc(OC)cc2)c(=O)c2c(N)sc(C)c12	-	7.9µM	-	-	-	.
O=C(COc1cccnc1[N+](=O)[O-])Nc1ccc(Cl)c(S(=O)(=O)N2CCOCC2)c1	.	14µM	-	.	.	.
SMILES	HPGD inh	ALDH1A1 block	NPSR antag	PNC assembly inh	IMPase Li inh	IMPase inh
CC(=O)c1cccc(NC(=S)NC(=O)c2cccc(Cl)c2)c1	?	20µM	-	?	-	.
Cc1ccc(C(=O)Nc2onc(C)c2C#N)cc1	-	25.1µM	-	-	-	-
CC1(C(=O)Nc2nccs2)Cc2ccccc2C(=O)O1 (stereo not drawn)	-	-	-	-	-	-
CCN(CC)S(=O)(=O)c1cc(NC(=O)COC(=O)Cn2cnc3ccccc32)ccc1C	-	20µM	-	-	-	.
COc1ccc(NC(=O)CSc2nnc(-c3ccccc3Cl)n2Cc2ccco2)c(OC)c1	.	14.1µM	-	-	.	-
COc1ccc(/C=C2\N=C(C)N(c3ccc4ccccc4c3)C2=O)cc1OC	-	-	-	-	-	.
CCOC(=O)COc1ccc(C(=O)c2ccccc2)c(O)c1	16µM	-	-	-	-	-
O=C1Nc2ccc(I)cc2/C1=C/c1cc(Br)c(O)c(Br)c1	3.5µM	-	-	.	-	-
CC(C)c1ccc(NC(=O)C2CCCN(S(=O)(=O)c3cnc[nH]3)C2)cc1 (stereo not drawn)	-	-	-	-	-	-

From PubChem BioAssay
